Over roughly 39,000 sequences, “fluorescence intensity (a.u.)” has its median near 4,300; the highest 2% begin near 39,000. For the sample, the highest values were picked, then their nearest neighbours and some sequences at random.

In the assay the target is T1, OsSMF1 (Oryza sativa, UniProt Q6ZLB0 1-436).
T1 sequence: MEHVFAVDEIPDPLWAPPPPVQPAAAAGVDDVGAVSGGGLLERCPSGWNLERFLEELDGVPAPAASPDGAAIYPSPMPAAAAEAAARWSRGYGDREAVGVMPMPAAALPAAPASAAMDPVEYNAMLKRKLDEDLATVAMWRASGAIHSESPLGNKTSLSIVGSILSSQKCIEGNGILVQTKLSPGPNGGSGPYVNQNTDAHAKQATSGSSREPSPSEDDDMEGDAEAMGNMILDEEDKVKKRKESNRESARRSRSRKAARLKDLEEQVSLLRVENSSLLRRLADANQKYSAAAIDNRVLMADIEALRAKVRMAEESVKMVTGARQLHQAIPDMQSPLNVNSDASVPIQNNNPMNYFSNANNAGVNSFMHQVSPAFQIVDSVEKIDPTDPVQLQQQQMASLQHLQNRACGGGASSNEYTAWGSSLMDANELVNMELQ
The experiment in a line: protein-binding microarray (RPBM); PBS, 2% BSA, 51.3 ng/ul salmon testes DNA, 50 uM zinc acetate, 200 nM TF, 25 C, 1 h; high values mean tight binding. The settings on record: protein: recombinant; tags: N-terminal polyhistidine and DsRed monomer fusion (pET32a); chain copies: 2; label: CyDye5-dUTP incorporated in the synthesized complementary strand; 3' TTTTT single-stranded linker to array surface; dsDNA, one strand shown. In a few lines: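 Binding signal is defined as the fluorescence intensity of each feature in arbitrary units, read on an Axon 4000B scanner. Transcription factors with N-terminal polyhistidine and DsRed fusions came from E. coli BL21-CodonPlus and were purified on Ni–NTA. They were incubated at 200 nM for 1 h at 25 °C on a custom Agilent array that had been made double-stranded with Cy5-dUTP, with 50 µM zinc acetate present, and the array was washed.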
With “GGAACATGTATGCACCGAACCTGGTGCATGTCCACGTTCACGGAGTCACCTAGTGCAG”, the binding signal is 3740 fluorescence intensity (a.u.). As for “AACGTGAACTAAACACATGTCGAAATGCAATCAAAATACCCGGAGTCACCTAGTGCAG”, the figure is 42000 fluorescence intensity (a.u.); as for “CAAACTTCTAACCTTTTCATCACATCAAAACTTTTCTATACGGAGTCACCTAGTGCAG”, 63600 fluorescence intensity (a.u.); as for “ACCAACGGCCCGAGTCCGACACACGTCTCACGCACGAGCACGGAGTCACCTAGTGCAG”, 3910 fluorescence intensity (a.u.). Under “ACACCCGTCCGTCCCGTCTCGTTCTGCGCCGTCTCGCCGGCGGAGTCACCTAGTGCAG” stands 18700 fluorescence intensity (a.u.); under “AGAAATCAACTTCAAACCTTTATTCTCAACATCAGGAGATCGGAGTCACCTAGTGCAG”, 26000 fluorescence intensity (a.u.); under “GACATGAATTTTCCATCATATATTCATGCGGTTCATTATGCGGAGTCACCTAGTGCAG”, 4430 fluorescence intensity (a.u.).

As to “GGTAGTCTGAAGCCTGTTGGTTATCCTCCTGGGAGTGTTGCGGAGTCACCTAGTGCAG”, the binding signal was 3220 fluorescence intensity (a.u.). Under “ATAATGAACAATTTCTTTCCAAGCTACATGTAGACCAGAGCGGAGTCACCTAGTGCAG” stands 40100 fluorescence intensity (a.u.); under “TCTTACAGCGCGCGTGTTCGTTCGAACGATTCTCTTCTTCCGGAGTCACCTAGTGCAG”, 51900 fluorescence intensity (a.u.); under “TACGCCGTTACGTGGTATGGTGTTGTGCCATTTCAGTCGGCGGAGTCACCTAGTGCAG”, 3500 fluorescence intensity (a.u.). As to “CACGCCAACTAGGATGGATAGATGGGCCACATGTATTCCACGGAGTCACCTAGTGCAG”, the binding signal was 3530 fluorescence intensity (a.u.). As to “TTTATCAAAGCGTCATATATCAATGACCAGAGGTACAACACGGAGTCACCTAGTGCAG”, the binding signal was 3940 fluorescence intensity (a.u.). With “GCAGCATAGTTAGCTTTATATCTGTTTTACGTCATCACCACGGAGTCACCTAGTGCAG”, the binding signal was 6330 fluorescence intensity (a.u.).

“CTAGCTACTTCTATCCTCCACCTCCTAAATGATCGATTTGCGGAGTCACCTAGTGCAG”: the binding signal is 3740 fluorescence intensity (a.u.). As for “AGTAGCAAAACCTGTTTGTAGAGGAAATTATTATAGTGTTCGGAGTCACCTAGTGCAG”, the figure is 53700 fluorescence intensity (a.u.); as for “GCCGCTTTTGCGAATTTTGCACGTAGACCCCTTGCCGCCCCGGAGTCACCTAGTGCAG”, 3330 fluorescence intensity (a.u.); as for “GGCGAAGAATGCAGACATGACACGGACCCATCGACGCGGGCGGAGTCACCTAGTGCAG”, 3340 fluorescence intensity (a.u.).

Consider “GTGCTGGCCAAATGGGCCGGGCCAAGGCCTCGGTAACCACCGGAGTCACCTAGTGCAG”, for which the binding signal is 42300 fluorescence intensity (a.u.). Under “ATATGTGCTGGCCGCTGAGGTATACAGTATATGGGCCAACCGGAGTCACCTAGTGCAG” stands 3580 fluorescence intensity (a.u.); under “CCGGACCAAAATGACGTGCCTTAGGCCGGGCCGCCAGCCTCGGAGTCACCTAGTGCAG”, 3830 fluorescence intensity (a.u.); under “ATCTGTCTTTGTTTGAAATCAGATTGGTTCAAAACAAGCGCGGAGTCACCTAGTGCAG”, 21900 fluorescence intensity (a.u.).

With “AGTTGATAAATTTCAGAAAATTTTGATGACAAAGCAAAGCCGGAGTCACCTAGTGCAG”, the binding signal was 5580 fluorescence intensity (a.u.). For “CAAATTTTAATCCTAGAAAAGCTTATATTTGAAGGAGAAGCGGAGTCACCTAGTGCAG”, the binding signal was 31100 fluorescence intensity (a.u.). Consider “CTTTTCACGGATCCTAATTTTGACAGGCAAAGAAAGAAAGCGGAGTCACCTAGTGCAG”, for which the binding signal is 41700 fluorescence intensity (a.u.).

As for “GTCCCGCGCATTGGCGACGCGCGACCGGCACGGTCCCGCACGGAGTCACCTAGTGCAG”, the binding signal was 13500 fluorescence intensity (a.u.). As for “CTGACGACCCGGATCAACCATTGGCAGCAGCTCCTGTACACGGAGTCACCTAGTGCAG”, the figure is 3580 fluorescence intensity (a.u.); as for “AATAACCACGTATATATAACTTCTAACCCTAGTTAACAACCGGAGTCACCTAGTGCAG”, 3310 fluorescence intensity (a.u.). Consider “TACTTATGTAAAAGGATTGATTTAAGAGAATGGTCCAAACCGGAGTCACCTAGTGCAG”, for which the binding signal is 44100 fluorescence intensity (a.u.). As for “AAACAACCAACTTTGCCTGCAAAACGGCAAAGAGATTAACCGGAGTCACCTAGTGCAG”, the figure is 3920 fluorescence intensity (a.u.); as for “AAGAGATGGGGATTAAACCAATTGGGCCGAAAGATATGTCCGGAGTCACCTAGTGCAG”, 41200 fluorescence intensity (a.u.); as for “GAATTTATGGTTGAATACTTAACTTAAAATCCAAGGAACCCGGAGTCACCTAGTGCAG”, 3220 fluorescence intensity (a.u.). Under “TGATTTAAACATGTTATGTAAGGAGAGTTGGAGACAGATACGGAGTCACCTAGTGCAG” stands 22000 fluorescence intensity (a.u.). Consider “AGAGAATTATGGAGAGGGGAGGGGAGGGGCAGCAAAAGAGCGGAGTCACCTAGTGCAG”, for which the binding signal was 4210 fluorescence intensity (a.u.).

For the sequence “AAAGAGATTATGCGGATATGCCCTTGCAAACCGGGGCAGTCGGAGTCACCTAGTGCAG”, the binding signal is 49900 fluorescence intensity (a.u.). Under “GATGTCTTTAAAGAGGATTATATGAAATTTGAGATGAAATCGGAGTCACCTAGTGCAG” stands 3610 fluorescence intensity (a.u.). Under “AGAGGGGAGGAAGAAGGAAGGAGAGATGGGTCCGACATGTCGGAGTCACCTAGTGCAG” stands 26900 fluorescence intensity (a.u.); under “ACTTTCACAAAACTATACACATATCACTTTTCAATAAATACGGAGTCACCTAGTGCAG”, 19900 fluorescence intensity (a.u.); under “TAATGAATTAGGGCATTGGATGTACCAACTTATGTTATATCGGAGTCACCTAGTGCAG”, 23300 fluorescence intensity (a.u.). Consider “TGTGAATTACTAGTAGTACGTAAGCATAAATACGCCACCCCGGAGTCACCTAGTGCAG”, for which the binding signal is 3550 fluorescence intensity (a.u.). Regarding “TATAGAATTTTCTCTTAAAATACTTATCCGATTTATGATCCGGAGTCACCTAGTGCAG”, the binding signal is 54100 fluorescence intensity (a.u.).

For “CTCGATACAGAGTGAGCGGGGTATGGCAATGACGAGCTATCGGAGTCACCTAGTGCAG”, the binding signal is 3160 fluorescence intensity (a.u.). As for “TCTGATATGGCATTGACGTGACACTTACGTGGCAATTCGACGGAGTCACCTAGTGCAG”, the figure is 12500 fluorescence intensity (a.u.).
